Experimental data taken from PubChem BioAssay AID504850 (National Center for Advancing Translational Sciences (NCATS), 2011).
The campaign covered roughly 2,300 compounds. About 1,200 (52%) were called active. Not shown: some 34% with an inconclusive outcome. The set was probably picked from earlier hits. The list shows a part of the results. A number with no mark means an inactive call. Calls come from the whole dose curve; as a rule, active = well fitted inhibition curve with a large enough effect; inconclusive = small, poorly fitted or top-dose-only effect, or effect the other way; inactive = no such curve, though single readings can be large or run the other way.

Assay: Confirmation screen for delayed death inhibitors of the malarial parasite plastid, 48 hour incubation; note: nearly all actives have a fitted effect of over 65% in size
Details: P. falciparum-infected erythrocytes, luciferase growth; series mostly up to 28.7 µM; activity change, negative = inhibition: at the top concentration
Description: The goal of this screen is to discover new antimalarial compounds that act by inhibiting the development of the apicoplast in the malarial parasite Plasmodium falciparum. The biochemical processes that make this organelle essential for erythrocytic stage parasites are not well understood. However, antibiotics, such as azithromycin and tetracycline, which target the apicoplast translational machinery, have a potent antimalarial effect. […] We have developed a cell-based assay that measures parasite growth based on the expression of an integrated copy of a firefly luciferase reporter. To detect small molecules that cause this "delayed death phenotype, erythrocytes infected with the luciferase-expressing parasites were incubated with compounds for either one or two generations, corresponding to 48 and 96 hours, respectively. Compounds that inhibit parasite growth in the second generation, but not the first, should be enriched in antimalarials that target the apicoplast. Growth inhibition is detected by a decrease in luciferase activity. MLPCN Grant: R21 NS059500 Assay Provider: David Fidock and Eric Ekland, Columbia University Keywords: NIH Roadmap, MLPCN, MLI, MLSMR, qHTS, NCGC, qHTS, malaria, luciferase, viability
Four microliters of culture medium (RPMI 1640 with 0.5% w/v Albumax (GIBCO), 24 mM sodium bicarbonate and 10 ug/mL gentamycin) were dispensed by a Multi-drop Combi into white solid 1536-well plates (Grenier) and 23 nL compound was added by a pin tool. Four microliters of infected erythrocytes (2% hematocrit, 0.1% parasitemia final concentration) in culture medium were dispensed and the plates incubated for 48 hours at 37 C in 5% CO2. Two microliters of luciferase detection reagent was added and luminescence was detected by a ViewLux (PerkinElmer) reader.
% is set by controls: 0 for no effect and ±100 for the full control effect; potency is the fitted concentration of half-maximal effect.

| SMILES | activity change, negative = inhibition [%] | Potency |
| --- | --- | --- |
| CCc1ccc(-c2cn(C3CCCCC3)c(=S)[nH]2)cc1 | – | 14.1 µM (active) |
| COc1cc(/C=C/C(=O)Nc2cccnc2)cc(OC)c1OC | – | 14.1 µM (active) |
| CC(C)(C)c1ccc(C(=O)Nc2sc3c(c2C(=O)O)CCC3)cc1 | – | 11.2 µM (active) |
| C=CCNC(=O)c1onc(CSc2ccc(F)c(F)c2)c1C(=O)O | -2.36 | – |
| COCCn1c(=NC(=O)/C=C/c2ccccc2)sc2cc(NC(C)=O)ccc21 | – | 10 µM (active) |
| CC(C)C[C@H](NC(=O)c1[nH]cnc1C(=O)Nc1ccc(CNC(=O)OC(C)(C)C)cc1)C(=O)OC(C)(C)C | – | 6.31 µM (active) |
| CCn1c(SCC(=O)Nc2ccc(C)cc2)nc2sc3c(c2c1=O)CCN(C)C3 | – | 1.41 µM (active) |
| Cc1ccc(-c2csc(SCC(=O)c3c(N)n(C4CC4)c(=O)[nH]c3=O)n2)cc1 | -4.3 | – |
| CCCNC(=O)C(Cc1ccc(F)cc1)NC(=O)c1ccccc1 (stereo unspecified) | – | 10 µM (active) |
| Fc1cc2nc(-c3ccncc3)[nH]c2cc1F | – | 10 µM (active) |
| Cc1cc(C)cc(-n2c(N)c(C(=O)Nc3c(C)n(C)n(-c4ccccc4)c3=O)c3nc4ccccc4nc32)c1 | – | 4.47 µM (active) |
| Cc1ccc(-c2nc(CSc3nc4ccccc4c(=O)n3CCO)cs2)cc1 | -13.4 | – |
| O=C(/C=C/c1ccccc1)/C=C/c1ccccc1 | – | 11.2 µM (active) |
| Cc1ccc(S(=O)(=O)Nc2cccc3ncccc23)s1 | – | 5.01 µM (active) |
| CC(C)(C)c1nc(SCC(=O)Nc2ccc(N3CCOCC3)cc2)c2ccccc2n1 | – | 11.2 µM (active) |
| O=S1(=O)C=C(Sc2nc3cc(Cl)ccc3o2)c2ccccc21 | – | 11.2 µM (active) |
| O=C1NC(NS(=O)(=O)c2ccc(Cl)cc2)(C(F)(F)F)C(=O)N1Cc1cccnc1 (stereo unspecified) | -27.7 | – |
| O=C(N/N=C/c1ccc([N+](=O)[O-])cc1)c1cccc(N2CCCC2=O)c1 | – | 11.2 µM (active) |
| CC(C)NC(=O)c1onc(CSc2cccc(F)c2)c1C(=O)O | -9.89 | – |
| CCS(=O)(=O)c1nc(S(=O)(=O)c2ccc(C)cc2)c(N2CCC3(CC2)OCCO3)s1 | – | 12.6 µM (active) |
| O=S(=O)(c1ccc(Cl)c(Cl)c1)c1snnc1-c1ccccc1 | – | 12.6 µM (active) |
| O=C(c1ccc(OC2CCN(Cc3ccccc3OC(F)F)CC2)cc1)N1CCCC1 | – | 2.24 µM (active) |
| O=C(CCC1N=C2c3ccccc3N=C(SCC(=O)NCc3ccco3)N2C1=O)NCc1ccco1 (stereo unspecified) | -31.8 | – |

| SMILES | activity change, negative = inhibition [%] | Potency |
| --- | --- | --- |
| N=c1c2c(n(Cc3ccc(Cl)c(Cl)c3)c3c1CCC3)CCCC2 | – | 0.355 µM (active) |
| Cc1nn(-c2ccccc2)c(C)c1/C=N/n1c(-c2ccccc2Br)n[nH]c1=S | – | 14.1 µM (active) |
| Cc1ccc(NC(=O)c2cc(C(C)(C)C)nn2Cc2ccccc2)cc1 | – | 11.2 µM (active) |
| COc1ccc(-c2cc(CNC(=O)CCl)on2)cc1 | – | 1.58 µM (active) |
| CCN(C(=O)c1cc2c(=O)n3ccccc3nc2n1CCCOC)C1CCCCC1 | – | 12.6 µM (active) |
| COC(=O)C(=Cc1ccccc1[N+](=O)[O-])C(=O)OC | – | 4.47 µM (active) |
| Nc1nonc1-n1nnc(C(=O)N/N=C/c2ccc(Cl)cc2)c1-c1ccc2c(c1)OCO2 | – | 0.0562 µM (active) |
| Cc1ccnc(NCc2cccc3ccccc23)c1 | – | 12.6 µM (active) |
| COc1ccc(-c2c(-c3cc(OC)cc(OC)c3)n(C)c3ccc(-c4ccc5[nH]ccc5c4)cc23)cc1 | – | 8.91 µM (active) |
| COc1cccc(F)c1C(C[N+](=O)[O-])c1c(N)n(C)c(=O)n(C)c1=O (stereo unspecified) | – | 5.01 µM (active) |
| Nc1cc[n+](CC(=O)c2ccc3c(c2)OCCO3)cc1 | – | 7.08 µM (active) |
| Cc1ccc(-c2csc3nc[nH]c(=O)c23)cc1 | -1.08 | – |
| CCOc1ccc(N(C(=O)c2snc(C(N)=O)c2N)C(C(=O)NCC2CCCO2)c2c[nH]c3ccccc23)cc1 (stereo unspecified) | – | 3.55 µM (active) |
| Cc1ccc(N/N=C/c2ccncc2)cc1 | -6.56 | – |
| Cc1ccccc1NC1=NCC(c2ccc([N+](=O)[O-])cc2)S1 (stereo unspecified) | – | 11.2 µM (active) |
| Cc1ccc(NC(=O)COc2ccccc2C#N)cc1S(=O)(=O)N1CCCCCC1 | – | 14.1 µM (active) |
| CC(=O)c1ccc(NC(=S)Nc2ccc3cn[nH]c3c2)cc1 | 5.49 | – |
| CN1CCN(C(=O)c2cc(COc3c(F)cccc3F)on2)CC1c1ccccc1 (stereo unspecified) | -15.8 | – |
| COc1ccc2c(c1OC)C(=O)N1N=C(c3ccccc3)CC21 (stereo unspecified) | – | 5.01 µM (active) |
| Cc1cccc(NC(=O)CSc2nc3ccccc3nc2N2CCCC2)c1 | – | 14.1 µM (active) |
| NC(=O)COc1ccc(C(=O)/C=C2/C(=O)Nc3ccccc32)cc1 | -13.9 | – |
| O=C(CNC(=O)c1ccco1)OCC(=O)c1ccccc1 | 2.63 | – |
| CC(C)/C=C/CN1CCN(CCCc2ccccc2)C(CCO)C1 (stereo unspecified) | – | 12.6 µM (active) |
